Data taken from PubChem BioAssay AID1159580 (chemical genetic matrix, 2015).
Screen size: about 5,500 compounds; about 2,000 (36%) were called active. Not shown: some 18% with an inconclusive outcome. The list shows a part of the results. Values without a mark were called inactive. No stated cut-off is given here; in the data, active means normalized growth mostly below about 0.91 (no sharp cut-off); inconclusive means no clear call, values can overlap the other calls; inactive means mostly above about 0.92.

Test: chemical genetic growth profiling, strain panel (AID 1159580);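 further: tested at 20 µM; growth read once vehicle control cultures reached saturation at 30 °C; 1 = growth at the plate median or of vehicle wells; lower values mean less growth of the strain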
Details: growth OD
[1] = S. cerevisiae deletion strains, locus YAL013W, strain DEP1, active compounds read low
[2] = S. cerevisiae deletion strains, locus YBR229C, strain ROT2, active compounds read low
[3] = S. cerevisiae deletion strains, locus YDL101C, strain DUN1, active compounds read low
[4] = S. cerevisiae deletion strains, locus YDL134C, strain PPH21, active compounds read low
[5] = S. cerevisiae deletion strains, locus YDR150W, strain NUM1, active compounds read low
[6] = S. cerevisiae deletion strains, locus YGR078C, strain PAC10, active compounds read low
[7] = S. cerevisiae deletion strains, locus YHR030C, strain SLT2, active compounds read low
[8] = S. cerevisiae deletion strains, locus YHR087W, strain rtc3, active compounds read low
[9] = S. cerevisiae deletion strains, locus YJL187C, strain SWE1, active compounds read low
[10] = S. cerevisiae deletion strains, locus YJR043C, strain POL32, active compounds read low
[11] = S. cerevisiae deletion strains, locus YJR075W, strain HOC1, active compounds read low
[12] = S. cerevisiae deletion strains, locus YKL190W, strain CNB1, active compounds read low
[13] = S. cerevisiae deletion strains, locus YLR039C, strain RIC1, active compounds read low
[14] = S. cerevisiae deletion strains, locus YLR058C, strain SHM2 (second series), active compounds read low
[15] = S. cerevisiae deletion strains, locus YLR085C, strain ARP6, active compounds read low
[16] = S. cerevisiae deletion strains, locus YLR262C, strain YPT6, active compounds read low
[17] = S. cerevisiae deletion strains, locus YML094W, strain GIM5, active compounds read low
[18] = S. cerevisiae deletion strains, locus YMR219W, strain ESC1, active compounds read low
[19] = S. cerevisiae deletion strains, locus YMR263W, strain SAP30, active compounds read low
[20] = S. cerevisiae deletion strains, locus YNL153C, strain GIM3, active compounds read low
[21] = S. cerevisiae deletion strains, locus YNL298W, strain CLA4 (second series), active compounds read low
[22] = S. cerevisiae deletion strains, locus YNL322C, strain KRE1, active compounds read low
[23] = S. cerevisiae deletion strains, locus YNR030W, strain Alg12, active compounds read low
[24] = S. cerevisiae deletion strains, locus YPL055C, strain LGE1, active compounds read low
[25] = S. cerevisiae deletion strains, locus YPL241C, strain CIN2, active compounds read low
[26] = S. cerevisiae deletion strains, locus YPR135W, strain CTF4, active compounds read low
[27] = S. cerevisiae deletion strains, locus YCL061C, strain MRC1, active compounds read low
[28] = S. cerevisiae deletion strains, locus YEL061C, strain CIN8, active compounds read low

In the case of `O=C(CSCc1c(Cl)cccc1Cl)NNC(=S)NC1CC2C=CC1C2` (centres undefined), the normalized growth [1] was 0.99, the normalized growth [2] was 0.972 and the normalized growth [3] was 0.94. For the same compound, the normalized growth [4] was 0.857 (active), the normalized growth [5] was 0.956 and the normalized growth [6] was 0.97. It also gave a normalized growth [7] of 0.838, a normalized growth [8] of 1.06 and a normalized growth [9] of 0.979. For the same compound, the normalized growth [10] was 0.971, the normalized growth [11] was 0.973 and the normalized growth [12] was 0.762 (active). The normalized growth [13] was 0.607 (active), the normalized growth [14] was 1.01 and the normalized growth [15] was 0.788. The normalized growth [16] was 0.59 (active), the normalized growth [17] was 0.827 (active) and the normalized growth [18] was 1.01. For the same compound, the normalized growth [19] was 0.944, the normalized growth (S. cerevisiae deletion strains, locus YNL128W, strain TEP1, active compounds read low) was 0.792 (active) and the normalized growth [20] was 0.955. For the same compound, the normalized growth [21] was 0.658 (active), the normalized growth [22] was 1.02 and the normalized growth [23] was 0.781 (active). The normalized growth [24] was 0.867, the normalized growth [25] was 0.696 (active) and the normalized growth [26] was 0.873. For the same compound, the normalized growth (S. cerevisiae strains, strain wild type, active compounds read low) was 0.746 (active).

Compound `O=C(NNC(=S)Nc1cccc(Cl)c1)c1cccnc1` has a normalized growth [1] of 1, a normalized growth [2] of 1 and a normalized growth [27] of 0.976. For the same compound, the normalized growth [3] was 0.978, the normalized growth [5] was 0.969 and the normalized growth [28] was 1.01. The normalized growth [6] was 0.97, the normalized growth [7] was 0.939 and the normalized growth [8] was 0.992. It also gave a normalized growth [9] of 0.985, a normalized growth [10] of 0.999 and a normalized growth [11] of 0.982. It also gave a normalized growth [13] of 1.03, a normalized growth [14] of 0.997 and a normalized growth [15] of 0.885. For the same compound, the normalized growth [16] was 1.02, the normalized growth [17] was 0.965 and the normalized growth [18] was 0.999. It also gave a normalized growth [19] of 0.949, a normalized growth [20] of 0.979 and a normalized growth [21] of 0.98. The normalized growth [22] was 0.994, the normalized growth [23] was 0.956 and the normalized growth (S. cerevisiae deletion strains, locus YOL006C, strain TOP1, active compounds read low) was 0.803. The normalized growth [24] was 0.868, the normalized growth [25] was 0.972 and the normalized growth [26] was 0.893.

Work on `O=C(NNC(=S)NC1CC2C=CC1C2)c1cccnc1` (centres undefined) yielded a normalized growth [1] of 0.985, a normalized growth [2] of 0.992 and a normalized growth [27] of 0.971. The normalized growth [3] was 0.979, the normalized growth [4] was 0.992 and the normalized growth [5] was 0.971. It also gave a normalized growth [28] of 0.977, a normalized growth [6] of 0.982 and a normalized growth [7] of 0.908. It also gave a normalized growth [8] of 1.07, a normalized growth [9] of 0.989 and a normalized growth [10] of 0.977. The normalized growth [11] was 0.986, the normalized growth [12] was 0.997 and the normalized growth [13] was 0.812. For the same compound, the normalized growth [14] was 0.985, the normalized growth [15] was 0.938 and the normalized growth [16] was 0.809 (active). The normalized growth [17] was 0.962, the normalized growth [18] was 0.993 and the normalized growth [19] was 0.984. It also gave a normalized growth (S. cerevisiae deletion strains, locus YMR307W, strain GAS1, active compounds read low) of 1.22, a normalized growth [20] of 0.993 and a normalized growth [21] of 0.958. It also gave a normalized growth [22] of 0.993, a normalized growth [23] of 0.979 and a normalized growth [24] of 0.979. For the same compound, the normalized growth [25] was 0.964 and the normalized growth [26] was 0.92.
